The source made the active and inactive calls.
Legend:
[1] = test system: XIP peptide (Xip251-270) binding; assay: XIP fragment 251-270 binding compounds – biochemical, small-molecule microarray, fluorescence 635/667 nm, 0.1 µg/mL protein, primary screen (AID 1182); details: fluorescent protein binding, 635 nm, higher = more signal, called active from +8 up or from −8 down
XIP peptide (Xip251-270) = assay: compounds binding XIP fragment 251-270 – biochemical, small-molecule microarray, fluorescence 635/667 nm, 0.5 µg/mL protein, primary screen (AID 1183); details: fluorescence 635 nm, higher = more signal
[2] = blood-stage malaria parasite viability loss – strain 3D7, DAPI fluorescence, 100 nL, primary screen (AID 1184);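 also: parasites grown inside human red blood cells in medium with human serum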; details: P. falciparum 3D7 growth, 3 d, higher = more signal
[3] = target: Homeobox protein Hox-A13 (Mus musculus) (UniProt Q62424); assay: disruptors of Hoxa13 oligonucleotide interaction – biochemical, fluorescence polarization, labeled oligonucleotide, primary screen (AID 1185); details: Hoxa13:DNA binding, 15 min, higher = more signal, called active from +8 up or from −8 down
Chain of Homeobox protein Hox-A13 (Mus musculus) (Q62424 whole entry, looked up): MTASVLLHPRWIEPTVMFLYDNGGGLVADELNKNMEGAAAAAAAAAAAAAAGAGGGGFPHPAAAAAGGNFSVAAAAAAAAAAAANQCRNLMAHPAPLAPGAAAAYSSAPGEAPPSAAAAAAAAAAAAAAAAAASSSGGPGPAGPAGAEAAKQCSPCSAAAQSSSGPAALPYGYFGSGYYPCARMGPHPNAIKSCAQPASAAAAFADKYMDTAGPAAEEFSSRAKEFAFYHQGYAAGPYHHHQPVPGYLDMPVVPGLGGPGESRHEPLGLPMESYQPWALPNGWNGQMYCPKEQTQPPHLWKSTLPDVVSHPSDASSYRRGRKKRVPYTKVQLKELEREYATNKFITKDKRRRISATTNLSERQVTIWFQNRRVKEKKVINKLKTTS

Structure (SMILES) | composite z-score [1] | composite z-score (XIP peptide (Xip251-270)) | z-score [2] | z-score [3]
CC(C)CON=C1C[C@@H](O)[C@@H](O)[C@@H]2[C@@H]3C(=O)N([C@@H](C)c4ccccc4)C(=O)[C@@H]3CC[C@@H]12 | 0.0068 (inactive) | -0.344 | -0.274 | -2.35 (inactive)
CCCNC(=O)OC[C@H]1O[C@H](CCON=C[C@@H](C)[C@H](OCc2ccccc2)C(C)C)C=C[C@@H]1Oc1ccc(OC)cc1 | 0.196 (inactive) | -0.267 | -0.591 | -3.32 (inactive)
C=CC[C@@H]1C=C[C@H](ON=CC[C@@H]2C=C[C@H](OC(C)=O)[C@@H](COC(C)=O)O2)[C@@H](CO)O1 | 0.571 (inactive) | 0.749 | 0.422 | -0.273 (inactive)
COCC#Cc1ccc([C@@H]2N[C@H](C(=O)O)CC[C@H]2C)cc1 | -0.238 (inactive) | -0.52 | 0.383 | -1.46 (inactive)
C#CCCCON=C1C[C@@H](O)[C@@H](O)[C@@H]2[C@@H]3C(=O)N(C[C@@H]4CCCO4)C(=O)[C@@H]3CC[C@H]12 | 0.241 (inactive) | 0.317 | 0.211 | -1.28 (inactive)
CC(CCN1CCCCc2nc(C)c(C)cc21)=NO[C@H](C)c1cn([C@@H]2COC[C@H]2O)nn1 | 0.641 (inactive) | 0.382 | 0.255 | -1.36 (inactive)
CC(C)[C@@H](OCc1ccccc1)[C@H](C)C=NO[C@H](C)c1cn([C@@H]2COC[C@H]2O)nn1 | -0.0971 (inactive) | 0.0742 | 1.61 | -0.967 (inactive)
CC(CCN1CCCCc2nc(C)c(C)cc21)=NO[C@@H](C)c1cc(-c2c(C)cc(C)cc2C)no1 | 0.107 (inactive) | 0.0399 | -0.143 | -2.25 (inactive)
CC(C)=CCCC(C)=CCON=C1C[C@@H](O)[C@@H](O)[C@@H]2[C@@H]3C(=O)N(Cc4ccc5c(c4)OCO5)C(=O)[C@@H]3CC[C@@H]12 | 1.07 (inactive) | 0.245 | -0.526 | -0.814 (inactive)
CCN1C(=O)[C@H]2[C@H]3[C@H](O)[C@H](O)CC(=NO[C@@H](C)c4cc(-c5c(C)cc(C)cc5C)no4)[C@@H]3CC[C@H]2C1=O | 0.359 (inactive) | 0.811 | 0.563 | -6.73 (inactive)
COc1ccc(O[C@H]2C=C[C@@H](C#Cc3ccccc3)O[C@@H]2CO)cc1 | -0.727 (inactive) | 0.266 | 0.284 | -3.22 (inactive)
CON=C(C)CCN1CCCCc2nc(C)c(C)cc21 | 0.0459 (inactive) | 0.49 | 1.06 | -2.24 (inactive)
CSCC[C@@H]1NC(=O)CC=C[C@@H](C)COC(=O)[C@H](C)COC1=O | 0.439 (inactive) | 0.8 | 0.461 | 0.0971 (inactive)
O=C1[C@H]2CCn3c(=O)n(-c4ccccc4)c(=O)n3[C@H]2[C@H](O)[C@@H]2O[C@H]12 | -0.0756 (inactive) | 0.614 | -0.815 | -0.418 (inactive)
O=C1C2=CC[C@H]3C(=O)N(Cc4ccccc4)C(=O)[C@H]3[C@H]2[C@H](O)[C@@H]2O[C@H]12 | 0.409 (inactive) | -0.194 | -0.116 | -5.55 (inactive)
CCN1C(=O)[C@H]2[C@H]3[C@H](O)[C@H](O)CC(=NOC[C@@H](O)[C@H]4O[C@@H]5OC(C)(C)O[C@@H]5[C@H]4O)[C@@H]3CC[C@H]2C1=O | -0.0371 (inactive) | 0.33 | 0.663 | 0.303 (inactive)
COC(=O)C1=C(C)N(Cc2ccccc2)C2=C3C(=O)OCC[C@@H]3[C@@](O)(C(=O)OC)C(=O)N2[C@@H]1c1ccccc1 | 0.75 (inactive) | -0.189 | 0.964 | -0.987 (inactive)
COC(=O)CC=C[C@@H](C)[C@@H](C=NOC[C@@H](O)COCc1ccco1)NS(=O)(=O)c1ccc(C)cc1 | 0.133 (inactive) | 0.239 | -0.546 | -3.79 (inactive)
COC(OC)[C@@H](C)[C@H](OC)[C@@H](C)[C@H](OC)c1ccccc1 | -0.17 (inactive) | -0.0245 | 0.129 | -0.402 (inactive)
CCCNC(=O)OC[C@H]1O[C@H](CCON=C2c3cc(OC)ccc3O[C@H](c3cccc(OC)c3)[C@H]2O)C=C[C@@H]1Oc1ccc(OC)cc1 | 0.328 (inactive) | 0.693 | 0.365 | -1.94 (inactive)
COC(=O)CC=C1c2ccccc2[C@H](OC)[C@H]1C | -1.14 (inactive) | -0.302 | 0.406 | 0.281 (inactive)
COC(=O)[C@H](C)NC(=O)CCC1CC(OC(=O)NCCc2ccc(F)cc2)CC2(CCCC(COC(=O)NCc3ccccc3)O2)O1 (stereo not given in full) | 0.166 (inactive) | 0.607 | -1.93 | -1.56 (inactive)
O=C1[C@H]2[C@H]3[C@H](O)[C@H](O)CC(=NO[C@@H]4O[C@H](CO)[C@@H](O)[C@H](O)[C@H]4O)[C@@H]3CC[C@H]2C(=O)N1C1CCCCC1 | -0.25 (inactive) | 0.0473 | 0.0387 | 0.719 (inactive)

Structure (SMILES) | composite z-score [1] | composite z-score (XIP peptide (Xip251-270)) | z-score [2] | z-score [3]
C=C(C)C(=O)OC[C@H]1CN2[C@@H](CC[C@@H](C)[C@@H]2c2ccc(Br)cc2)C(=O)O1 | 0.414 (inactive) | -0.102 | 1.05 | -2.2 (inactive)
CO[C@@H]1COC(=O)[C@@H]2CCCN2C(=O)[C@@H](C)COC(=O)CCC[C@H]1C | -0.0308 (inactive) | 0.143 | 0.193 | 0.694 (inactive)
Cc1cc(C)c(-c2cc([C@H](C)ON=C[C@@H](C)[C@H](OCc3ccccc3)C(C)C)on2)c(C)c1 | -0.0022 (inactive) | -0.291 | -0.317 | -0.415 (inactive)
CC(C)(C)N1C(=O)[C@H]2[C@H]3[C@H](O)[C@H](O)CC(=NNC(=O)OCc4ccccc4)[C@@H]3CC[C@H]2C1=O | 0.0863 (inactive) | 0.195 | 2.05 | 0.408 (inactive)
CC(C)(C)N1C(=O)[C@H]2[C@H]3[C@H](O)[C@H](O)CC(=NOC[C@@H](O)COCc4ccco4)[C@@H]3CC[C@H]2C1=O | -0.484 (inactive) | 0.502 | -0.0662 | -2.78 (inactive)
CC(C)=CCCC(C)=CCON=C1C[C@@H](O)[C@@H](O)[C@@H]2[C@@H]3C(=O)N(Cc4ccc5c(c4)OCO5)C(=O)[C@@H]3CC[C@H]12 | 0.165 (inactive) | 0.17 | -0.348 | -4.72 (inactive)
CCOC(=O)[C@H](CC(C)C)NC(=O)CCC1CC(OC(=O)NCCc2ccc(F)cc2)CC2(CCCC(COC(=O)NCCCN3CCCC3=O)O2)O1 (stereo not given in full) | 0.173 (inactive) | 0.74 | -1.82 | -6.3 (inactive)
CO[C@H]1COC(=O)CCC[C@H](C)[C@@H](OC)COC(=O)CC=C[C@@H]1C | -0.294 (inactive) | 0.003 | -0.809 | 0.544 (inactive)
COC(=O)[C@H](C)NC(=O)CCC1CC(OC(=O)NCc2cccc3ccccc23)CC2(CCCC(COC(=O)NCCC(C)C)O2)O1 (stereo not given in full) | -0.477 (inactive) | 0.468 | -1.57 | -5.31 (inactive)
CO[C@@H]1COC(=O)CC=C[C@H](C)[C@H](OC)COC(=O)[C@@H]2CCCN2C(=O)CC=C[C@H]1C | 0.233 (inactive) | 0.607 | -1.52 | -1.11 (inactive)
COC(=O)[C@H](C)NC(=O)CCC1CC(OC(=O)NCc2ccc3c(c2)OCO3)CC2(CCCC(COC(=O)NCCc3ccc(Cl)cc3)O2)O1 (stereo not given in full) | 0.0239 (inactive) | 0.375 | -1.97 | -5.07 (inactive)
CO[C@H]1COC(=O)[C@H](C)COC(=O)[C@H](C)NC(=O)CC=C[C@H]1C | 0.126 (inactive) | 0.506 | 0.0087 | -0.299 (inactive)
C#CCCCON=C1[C@H]2CCn3c(=O)n(Cc4cc5c(cc4Cl)OCO5)c(=O)n3[C@H]2[C@H](O)[C@@H]2O[C@H]12 | -0.18 (inactive) | 0.278 | -0.579 | -0.911 (inactive)
O=C1[C@H]2[C@H]3[C@H](O)[C@H](O)CC(=NOC[C@@H](O)COCc4ccco4)[C@@H]3CC[C@H]2C(=O)N1C1CCCCC1 | 0.288 (inactive) | 0.306 | 1.7 | -4.42 (inactive)
O=C1[C@H]2[C@H]3[C@H](O)[C@H](O)CC(=NOC[C@@H](O)COCc4ccco4)[C@@H]3CC[C@H]2C(=O)N1Cc1ccccc1 | 0.41 (inactive) | 0.64 | -0.986 | -2.98 (inactive)
CC(C)CON=C1[C@H]2CCn3c(=O)n(C)c(=O)n3[C@H]2[C@H](O)[C@@H]2O[C@H]12 | -0.12 (inactive) | 0.245 | 1.43 | 0.322 (inactive)
O=C(NN=C1C[C@@H](O)[C@@H](O)[C@@H]2[C@@H]3C(=O)N(Cc4ccccc4)C(=O)[C@@H]3CC[C@H]12)OCc1ccccc1 | -0.578 (inactive) | -0.0586 | 0.892 | -0.2 (inactive)
CO[C@@H](C1CCCCC1)[C@@H](C)[C@H](OCc1cccc(Br)c1)[C@@H](C)CO | -0.0994 (inactive) | -0.0791 | -0.254 | -4.53 (inactive)
CC(C)=NOC[C@@H](O)[C@H]1O[C@@H]2OC(C)(C)O[C@@H]2[C@H]1O | 0.524 (inactive) | -0.122 | 0.292 | 0.483 (inactive)
CC(C)CON=C1C[C@@H](O)[C@@H](O)[C@@H]2[C@@H]3C(=O)N(Cc4ccccc4)C(=O)[C@@H]3CC[C@H]12 | -0.0404 (inactive) | 0.106 | -1.65 | -2.34 (inactive)
CC(C)=CCCC(C)=CCON=C1C[C@@H](O)[C@@H](O)[C@@H]2[C@@H]3C(=O)N(C4CCCCC4)C(=O)[C@@H]3CC[C@H]12 | 1.45 (inactive) | 0.722 | 0.273 | -0.469 (inactive)
CCOC(=O)[C@H](Cc1ccccc1)NC(=O)CCC1CC(OC(=O)NCCc2ccc(F)cc2)CC2(CCCC(COC(=O)NCCC(C)C)O2)O1 (stereo not given in full) | 0.162 (inactive) | 0.657 | -1.66 | -4.45 (inactive)

From PubChem BioAssay
